# SW480 rereplic: inducers of DNA re-replication in SW480 colon cancer cells; Potency, µM (series often up to 46.1 µM), inactives show at the highest dose re-replication activation, hits mostly activators; 340,000 compounds, 1.8% hits; SW480 DNA re-replication, Hoechst DNA content imaging, 48 h; also: % of control where 0% means no effect; nearly all actives have a fitted effect of over 55% in size
#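 Cells (250 per well) received 23 nL compound or DMSO by pin tool and were kept 48 hr at 37 C, 5% CO2. Nuclei were then stained with Hoechst for 40 min and scanned for DNA content.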
# KB-V1 MDR tox: kills drug-selected multidrug resistant KB-V1 cells | 400,000 compounds, 3.4% hits | Potency, µM (series often up to 46.1 µM), most hits filed as cytotoxic | KB-V1 MDR cells viability, CellTiter-Glo, 72 h; also: % is scaled to controls: 0 for no effect and ±100 for the full control effect; nearly all actives have a fitted effect of over 60% in size
#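 Cytotoxicity via CellTiter-Glo luminescence after 72 h compound exposure at 37 degrees C. Cells: drug-selected KB-V1 line, DMEM phenol-red free plus 10% FBS. Compounds tested at multiple concentrations; normalized data fitted to concentration-effect curves.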
# MCF10A rerep: inducers of DNA re-replication in MCF 10A breast cells; AID 624296; Potency, µM (highest dose often 46.1 µM), without a hit: at the highest dose activity, positive = re-replication, actives largely listed as activators; MCF 10A DNA re-replication, Hoechst nuclear intensity, 48 h; 350,000 compounds, 2.9% hits; also: % of control where 0% means no effect; nearly all actives have a fitted effect of over 50% in size
# TSG101-PTAP inh: blocks PTAP/TSG101 interaction to inhibit HIV-1 budding; Q99816; Fluorescence polarization, FITC-PTAP peptide / Tsg101 binding; Potency, µM (top dose mostly 115 µM), for inactives: at the top dose activity change, negative = inhibition, most hits filed as inhibitors; 340,000 tested, under 10 active; AID 493005; active = well fitted inhibition curve with a large enough effect in the main read-out, with a control signal flat, not every such curve was filed as active; inconclusive = small, poorly fitted or top-dose-only effect, or effect the other way, or a change in a side signal; inactive = no such curve, though single readings can be large or run the other way; also: % of control where 0% means no effect
# Target sequence (Q99816 whole entry, looked up): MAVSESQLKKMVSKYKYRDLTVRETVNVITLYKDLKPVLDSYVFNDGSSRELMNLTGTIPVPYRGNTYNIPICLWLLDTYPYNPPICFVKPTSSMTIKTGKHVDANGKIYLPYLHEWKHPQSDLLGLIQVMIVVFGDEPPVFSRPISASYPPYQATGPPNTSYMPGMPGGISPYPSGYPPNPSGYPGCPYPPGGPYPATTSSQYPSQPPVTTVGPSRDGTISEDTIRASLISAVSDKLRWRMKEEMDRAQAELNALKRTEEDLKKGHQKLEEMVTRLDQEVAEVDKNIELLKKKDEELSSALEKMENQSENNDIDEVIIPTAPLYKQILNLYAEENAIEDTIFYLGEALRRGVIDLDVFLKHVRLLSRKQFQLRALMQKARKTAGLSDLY
#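 Compounds were pin-transferred onto Tsg101 binding domain (10 uM final) in HEPES pH 7.5 buffer, then FITC-PTAP peptide was added at 50 nM final. After 20 min at RT, polarization reported peptide displacement across a qHTS concentration series.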
# RGS4 inh: human RGS4 inhibition | P49798 | Transcreener GDP fluorescence polarization, RGS4-accelerated GTP hydrolysis | Potency, µM (top dose mostly 114 µM), for inactives: top-dose activity change, negative = inhibition, most hits filed as inhibitors | 390,000 compounds, 0.039% hits; also: % is scaled to controls: 0 for no effect and ±100 for the full control effect; nearly all actives have a fitted effect of over 75% in size
# Target sequence (P49798 whole entry, looked up): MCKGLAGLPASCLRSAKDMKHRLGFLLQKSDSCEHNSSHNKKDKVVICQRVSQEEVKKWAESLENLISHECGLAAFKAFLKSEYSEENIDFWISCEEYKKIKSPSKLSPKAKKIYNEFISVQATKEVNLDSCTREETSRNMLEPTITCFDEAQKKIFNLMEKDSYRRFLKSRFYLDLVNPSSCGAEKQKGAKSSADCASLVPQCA
#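 MLSMR compounds (23 nl, pin-transferred) preincubated 10 min at room temperature with a 500nM (2x) first reagent, then RGS4 at 900nM (2x) plus Transcreener GDP mix added; fluorescence polarization (620/688 nm) read before and after 90 min at 30 °C.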
# KB-3-1 tox: KB-3-1 parental cell cytotoxicity. KB-3-1 viability, CellTiter-Glo ATP luminescence, 72 h. Potency, µM (titrated, usually from 46.1 µM), hits mostly cytotoxic. 400,000 compounds, 1.4% hits; also: % is scaled to controls: 0 for no effect and ±100 for the full control effect; nearly all actives have a fitted effect of over 60% in size
#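 Parental KB-3-1 adenocarcinoma cells in phenol-red-free DMEM with 10% FBS were pin-treated with compounds at several concentrations, incubated 72 h at 37 °C, and viability read by CellTiter-Glo luminescence; concentration-effect curves were fitted after normalization.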
# * hit, by the source's call; i = inactive; ? = inconclusive; · = not tested or not shown; ! = not confirmed by another sample; [ ] = dose if it differs, or a comment. Hits are enriched below; roughly 6.6% of the tested compounds scored in any of these assays. Unless noted, calls follow the shape of the dose curve; as a rule, active = well fitted curve in the direction sought with a large enough effect; inconclusive = small, poorly fitted or top-dose-only effect, or another doubt; inactive = no such curve, though single readings can be large; an effect the other way counts as inactive or inconclusive. Potency is read from the fitted curve at half-maximal effect.
SMILES,SW480 rereplic,KB-V1 MDR tox,MCF10A rerep,TSG101-PTAP inh,RGS4 inh,KB-3-1 tox
Cc1cccc(-c2nnc(C3CCN(S(=O)(=O)c4cccc(Cl)c4)CC3)o2)c1,·,i,·,·,-51%,i
O=C(Nc1ccc(N2CCCC2)cc1)c1cc(Br)ccc1Cl,?,?,?,-8%,-9%,21µM*
O=C1OCCN1C(=O)[C@H]1[C@H](c2ccccc2)C(c2ccccc2)=NN1c1ccc(Br)cc1,18µM*,i,?,2%,13%,i
Cc1cc(C)n(CC(O)Cn2c3ccc(Br)cc3c3cc(Br)ccc32)c(=O)n1 (configuration not stated),?,i,17%,-7%,-20%,i
Cc1sc(NC(=O)COc2ccccc2)c(C#N)c1-c1ccccc1,-6%,16µM*,-3%,-5%,-19%,i
CCOC(=O)c1c(C)[nH]c(C)c1C(=O)COC(=O)c1sccc1C,-4%,18µM*,-2%,-5%,-1%,i
Cc1ccc(N/C(N)=N/c2nc(C)cc(C)n2)cc1,?,?,?,-3%,0%,i
COC(=O)CCC(NS(=O)(=O)OCC(Cl)(Cl)Cl)c1ccccc1 (configuration not stated),-1%,i,0%,-1%,-9%,i
O=C(O)c1cc(O)c2c(c1)[C@H]([C@H]1c3cc(C(=O)O)cc(O)c3C(=O)c3c(O[C@@H]4OC(CO)C(O)C(O)C4O)cccc31)c1cccc(O[C@@H]3OC(CO)C(O)C(O)C3O)c1C2=O (some centres not stated),-3%,·,-7%,·,·,·
Cc1cccn2c(=O)c3cc(C(=O)NCC4CCCO4)c(=N)n(C4CCCC4)c3nc12 (configuration not stated),18µM*,i,?,-5%,-16%,i
Cc1nnc(SCc2cc(=O)oc3ccc4ccccc4c23)n1Cc1ccccc1,2%,16µM*,16%,-2%,-14%,i
CCN(CC)c1ccc(Nc2nc(N3CCOCC3)c3ccccc3n2)cc1,?,2.6µM*,?,-5%,-35%,8.2µM*
Nc1nc2[nH]cc(CCc3ccc(C(=O)N[C@@H](CCC(=O)O)C(=O)O)cc3)c2c(=O)[nH]1,·,i,·,·,·,i
COc1ccc(N(C(=O)c2ccccc2C)S(=O)(=O)c2cccs2)cc1,2.6µM*,1.3µM*,1.2µM*,2%,-6%,0.82µM*
COc1cc(C(=O)Oc2cccc(C=O)c2)cc(OC)c1OC,16µM*,i,2%,-1%,20%,i
Cc1nc(CSc2nc3[nH]ncc3c(=O)n2-c2ccccc2)cs1,-1%,i,-1%,-2%,-6%,i
COC(=O)c1ccc(/C=C2\Oc3ccccc3NC2=O)cc1,?,?,6.5µM*,-1%,12%,i
CC(C)(C)NC(=O)CON=C1c2ccccc2-c2ccccc21,4%,16µM*,?,-7%,6%,i
CCOc1ccc(-c2nc(CSCC(=O)N3CCN(c4cccc(C(F)(F)F)c4)CC3)c(C)o2)cc1,·,18µM*,·,·,-16%,?
COc1ccc(N/C=C/C(=O)c2ccc(Cl)cc2)cc1,0%,i,?,-3%,2%,i
O=C(COc1cccc2c1CCN(Cc1ccccc1)C2=O)N1CCCCC1,?,?,?,0%,-28%,i
Cn1c(=O)c2[nH]c(CN(Cc3ccccc3)Cc3ccccc3)nc2n(C)c1=O,-8%,8.2µM*,4%,-5%,?,i
Nc1nc(NCCOCCO)nc(NC2CCCCC2)c1[N+](=O)[O-],?,i,13%,-6%,12%,i
Cc1cnc(C(=O)O)cn1,-4%,·,-1%,·,·,·
CCN(c1ccccc1)S(=O)(=O)c1ccc(Cl)c(NC(=O)CNCc2ccccc2OC)c1,?,·,16µM*,-4%,-4%,·
SMILES,SW480 rereplic,KB-V1 MDR tox,MCF10A rerep,TSG101-PTAP inh,RGS4 inh,KB-3-1 tox
CCNS(=O)(=O)c1ccc(OC)c(C)c1,17%,i,-3%,-2%,22%,i
Cc1cc(C(=O)COC(=O)c2ccc(Cl)c(S(N)(=O)=O)c2)c(C)n1CC1CCCO1 (configuration not stated),-2%,i,0%,-2%,-5%,i
O=C(NCc1ccccn1)C1CCN(S(=O)(=O)N2CCC3(CC2)OCCO3)CC1,12µM*!,i,?,-2%,4%,i
CC[C@@H]1[C@H]2CCCC(=O)N3CC[C@@H](C[C@@H]1OC(=O)Nc1ccc4c(c1)OCO4)[C@@H]23,·,i,·,·,·,i
Cc1noc(C)c1COc1ccccc1C(=O)NNC(=O)c1ccccc1F,-5%,?,-2%,-1%,-20%,i
CCS(=O)(=O)N1CCc2cc(C(=O)N3CCN(c4ccccc4)CC3)ccc21,·,i,·,·,-24%,i
Cc1cc2c(cc1C)C(=O)C(Br)=C(N)C2=O,?,i,?,-13%,-7%,i
CCn1c(NC(=O)C(C)C)c2ccccc2nc1=O,-14%,i,-1%,-2%,-2%,i
Cc1cc(O)c(Sc2ncn[nH]2)cc1NS(=O)(=O)c1ccc(Cl)cc1,1%,i,6%,-4%,-38%,?
O=S(=O)(/C=C/C=C/S(=O)(=O)c1ccccc1)c1ccccc1,?,i,?,-2%,?,6.5µM*
COc1ccc(F)cc1-c1cc(NC=O)c2ncc(-c3cccc(C(F)(F)F)c3)n2c1,·,?,·,·,·,23µM*
O=c1c2ccccc2ncn1-c1ccc(Br)cc1[N+](=O)[O-],5.8µM*,i,?,-3%,2%,i
Cc1oc(-c2ccccc2Cl)nc1CSCC(=O)NC1CC1,-1%,13µM*,?,-14%,-6%,i
CC(C)(C)c1ccc(C(=O)NNc2ncnc3c2cnn3-c2ccc(Cl)cc2)cc1,·,i,·,·,11%,i
O=C(NCCN1CCOCC1)c1ccc(/C=C2\Sc3ccccc3N(Cc3ccccc3F)C2=O)cc1,18µM*,?,?,-3%,-23%,i
COc1ccc(/C=C/C(=O)Nc2ccccc2)cc1OC,-9%,i,-1%,2%,-27%,i

# High-throughput results deposited in PubChem BioAssay by National Center for Advancing Translational Sciences (NCATS).
